The record followed here is PubChem BioAssay.

The subject of assay [1] is PRMT1 (protein arginine N-methyltransferase 1). In words: PRMT1 binders on small-molecule microarrays, primary screen, biochemical, small-molecule microarray, 635 nm fluorescence (AID 1088).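 Further: binding of Prmt1 protein to compounds spotted on small-molecule microarray slides.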 Particulars: small-molecule microarray binding, higher = more signal.
Assay [2] can be described thus: yeast growth modulation, basal conditions, primary screen, YJM789 clinical isolate, OD600, 24 h (AID 1089).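 Further: growth of clinical yeast isolate S. cerevisiae YJM 789 seeded 1000 cells per well; test concentration not given here.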 The note with it: S. cerevisiae YJM789 growth, higher = more signal, called active from +8 up or from −8 down.
A short description of assay [3]: fission yeast growth modulation, primary screen, strain 972, OD600, 24 h, no modulator (AID 1090).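 Further: basal condition with compound alone and no growth modifier present; test concentration not given here.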 Particulars: S. pombe 972 growth, higher = more signal, called active from +8 up or from −8 down.
Assay [4] is described as follows: S. cerevisiae growth modulation with rapamycin, primary screen, strain BY4716, OD600, 96 h (AID 1091). Further: test concentration not given here. The note with it: higher = more signal, called active from +8 up or from −8 down.
In assay [5] the target is Torsin-1A-interacting protein 2 (Homo sapiens) (UniProt Q8NFQ8). Kind of assay: LULL1 binders on small-molecule microarray, primary screen, cell lysate, human LULL1 lysate, 635/667 nm fluorescence (AID 1092).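 Further: probe is lysate of COS7 cells overexpressing human LULL1; score merges per-feature 667 nm fluorescence with signal-to-noise.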 The note with it: hLULL1 lysate binding, 635 nm fluorescence, higher = more signal.
Sequence of Torsin-1A-interacting protein 2 (Homo sapiens) (Q8NFQ8 whole entry, looked up): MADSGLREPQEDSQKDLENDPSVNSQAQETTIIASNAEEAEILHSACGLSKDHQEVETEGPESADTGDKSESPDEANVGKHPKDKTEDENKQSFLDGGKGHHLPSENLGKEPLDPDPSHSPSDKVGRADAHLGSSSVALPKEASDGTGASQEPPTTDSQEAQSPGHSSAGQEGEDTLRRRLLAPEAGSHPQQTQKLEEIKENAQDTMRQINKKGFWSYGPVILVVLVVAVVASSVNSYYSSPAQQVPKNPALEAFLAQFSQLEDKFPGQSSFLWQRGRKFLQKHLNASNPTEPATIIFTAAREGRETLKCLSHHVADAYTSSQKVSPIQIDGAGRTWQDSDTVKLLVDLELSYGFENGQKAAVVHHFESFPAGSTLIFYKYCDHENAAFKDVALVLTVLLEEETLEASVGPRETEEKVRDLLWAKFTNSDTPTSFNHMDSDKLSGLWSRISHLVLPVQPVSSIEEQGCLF
The nature of assay [6]: E. coli growth modulation, two-sided OD650, primary screen, E. coli filamentation project, strain DRC41, 24 h (AID 1093).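 Further: MC1000 strain lacking acrAB efflux and sulA so SOS filamentation is blocked; test concentration not given here.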 Particulars: OD650, 24 h, higher = more signal, called active from +8 up or from −8 down.
The nature of assay [7]: small-molecule microarray binders of probe aLefty2, primary screen, biochemical, biotinylated probe, 635/667 nm fluorescence (AID 1094).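 Further: score merges spot fluorescence near 667 nm with spot signal-to-noise ratio.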 Particulars: higher = more signal.
For assay [8], the system named is Noggin (protein binding on small-molecule microarray). In words: Noggin binders on small-molecule microarray, primary screen, biochemical, 635/667 nm fluorescence (AID 1095).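 Further: score merges 667 nm feature fluorescence with signal to noise over triplicate slides.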 Particulars: 635 nm fluorescence, higher = more signal.
Assay [9] has as its target Neurogenic locus notch homolog protein 3 (Homo sapiens) (UniProt Q9UM47). Kind of assay: NOTCH3 binders on small-molecule microarray, primary screen, biochemical, 635/667 nm fluorescence (AID 1096). Particulars: NOTCH3 binding, 635 nm fluorescence, higher = more signal.
Assay [10] is described as follows: small-molecule microarray binders of probe aEGFR, primary screen, biochemical, biotinylated probe, 635/667 nm fluorescence (AID 1097).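 Further: probe is a biotinylated anti-EGFR antibody binding compounds printed on slides; score combines fluorescence near 667 nm and signal to noise of each spot.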 Particulars: higher = more signal.

The structures appear in SMILES notation. The source made the active and inactive calls.

Sequence of Neurogenic locus notch homolog protein 3 (Homo sapiens) (Q9UM47 whole entry, looked up): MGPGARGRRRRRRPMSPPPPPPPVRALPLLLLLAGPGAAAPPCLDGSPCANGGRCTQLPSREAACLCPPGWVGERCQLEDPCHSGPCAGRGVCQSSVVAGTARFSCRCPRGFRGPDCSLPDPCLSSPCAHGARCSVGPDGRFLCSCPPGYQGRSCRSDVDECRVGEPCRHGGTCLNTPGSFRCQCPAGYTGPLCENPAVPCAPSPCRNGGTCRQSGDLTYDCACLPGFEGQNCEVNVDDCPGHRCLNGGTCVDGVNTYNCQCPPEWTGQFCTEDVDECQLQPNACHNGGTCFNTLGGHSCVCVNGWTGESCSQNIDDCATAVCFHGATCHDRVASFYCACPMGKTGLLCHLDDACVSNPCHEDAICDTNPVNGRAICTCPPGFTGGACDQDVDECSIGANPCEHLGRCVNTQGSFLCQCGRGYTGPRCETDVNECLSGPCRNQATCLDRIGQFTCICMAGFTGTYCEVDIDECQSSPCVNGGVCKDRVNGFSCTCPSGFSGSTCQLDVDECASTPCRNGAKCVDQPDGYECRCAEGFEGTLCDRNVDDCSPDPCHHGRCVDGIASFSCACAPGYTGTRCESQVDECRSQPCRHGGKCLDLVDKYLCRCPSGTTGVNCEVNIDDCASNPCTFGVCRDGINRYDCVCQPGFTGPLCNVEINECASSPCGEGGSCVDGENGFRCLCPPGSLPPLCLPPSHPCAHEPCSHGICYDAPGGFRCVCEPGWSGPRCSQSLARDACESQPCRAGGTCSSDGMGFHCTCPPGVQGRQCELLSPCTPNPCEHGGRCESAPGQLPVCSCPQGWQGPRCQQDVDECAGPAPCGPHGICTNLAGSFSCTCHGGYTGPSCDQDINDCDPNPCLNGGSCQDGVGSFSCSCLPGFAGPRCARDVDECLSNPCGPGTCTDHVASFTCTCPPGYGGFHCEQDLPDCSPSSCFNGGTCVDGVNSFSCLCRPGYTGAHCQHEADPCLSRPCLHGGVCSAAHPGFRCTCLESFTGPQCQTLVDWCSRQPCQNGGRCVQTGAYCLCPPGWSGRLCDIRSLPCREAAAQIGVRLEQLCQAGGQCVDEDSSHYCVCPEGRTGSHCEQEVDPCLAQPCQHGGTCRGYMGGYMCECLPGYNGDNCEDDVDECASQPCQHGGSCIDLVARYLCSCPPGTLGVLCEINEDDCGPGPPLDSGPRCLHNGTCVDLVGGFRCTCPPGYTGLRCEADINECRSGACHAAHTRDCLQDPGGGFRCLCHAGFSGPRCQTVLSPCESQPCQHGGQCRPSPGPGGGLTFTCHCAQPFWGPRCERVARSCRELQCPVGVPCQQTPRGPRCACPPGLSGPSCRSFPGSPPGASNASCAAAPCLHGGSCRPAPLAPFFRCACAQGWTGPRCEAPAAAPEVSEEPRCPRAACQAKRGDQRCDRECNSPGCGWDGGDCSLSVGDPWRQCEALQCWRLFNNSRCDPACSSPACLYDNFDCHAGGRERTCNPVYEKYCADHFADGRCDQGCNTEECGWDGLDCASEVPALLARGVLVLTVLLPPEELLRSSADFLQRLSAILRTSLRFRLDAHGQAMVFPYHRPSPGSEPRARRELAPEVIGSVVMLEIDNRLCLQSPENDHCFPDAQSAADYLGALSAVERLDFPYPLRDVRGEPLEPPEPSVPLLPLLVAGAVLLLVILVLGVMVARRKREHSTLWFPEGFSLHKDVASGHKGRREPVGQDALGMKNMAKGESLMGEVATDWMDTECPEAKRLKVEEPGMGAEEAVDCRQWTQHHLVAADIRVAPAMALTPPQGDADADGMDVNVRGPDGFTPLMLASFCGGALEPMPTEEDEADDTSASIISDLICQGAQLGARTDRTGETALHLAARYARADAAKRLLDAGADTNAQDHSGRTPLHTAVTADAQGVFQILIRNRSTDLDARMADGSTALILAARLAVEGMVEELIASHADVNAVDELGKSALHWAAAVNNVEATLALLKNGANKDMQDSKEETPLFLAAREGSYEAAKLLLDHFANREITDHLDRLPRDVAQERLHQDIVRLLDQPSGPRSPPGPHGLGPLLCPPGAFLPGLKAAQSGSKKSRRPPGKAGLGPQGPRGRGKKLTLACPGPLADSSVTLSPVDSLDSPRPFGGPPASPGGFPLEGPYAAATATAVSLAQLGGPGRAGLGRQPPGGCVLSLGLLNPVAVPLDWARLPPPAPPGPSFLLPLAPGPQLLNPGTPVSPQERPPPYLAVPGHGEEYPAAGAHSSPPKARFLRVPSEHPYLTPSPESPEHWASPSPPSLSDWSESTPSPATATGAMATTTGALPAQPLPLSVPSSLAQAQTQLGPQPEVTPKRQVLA

Consider `CC(C)C[C@@H]1NC(=O)[C@@H]2C[C@H](C(=O)NCCCCCC[N+](C)(C)C)[C@H](c3ccc(O)cc3)N2C1=O`, for which the composite z-score is 1.56 in [1]; 3.21 in assay [5]; -0.0437 in [7]; 0.857 in assay [8]; 0.873 in assay [9]; -0.176 in assay [10]. For the same molecule, the z-score in assay [2] was 0.633 (inactive); in assay [3], 0.904 (inactive); in assay [4], 0.445 (inactive); in [6], 0.266 (inactive).

On to `O=C1O[C@H](c2ccccc2)[C@H](c2ccccc2)N2[C@H]1[C@@H](C(=O)N1CCN(c3ncccn3)CC1)[C@]1(C(=O)Nc3ccccc31)[C@H]2c1ccc(OCCO)cc1`, for which the composite z-score was 1.56 in assay [1]; 2.35 in [5]; -0.037 in [7]; 1.88 in assay [8]; 1.1 in assay [9]; -0.0763 in assay [10]. Also, the z-score is 2.72 (inactive) in [2], 0.573 (inactive) in assay [3], 4.75 (inactive) in assay [4] and 2.9 (inactive) in assay [6].

Take `CCCC[C@@H]1C[C@H]1[C@@H](NC(=O)c1ccc(-c2ccccc2)cc1)c1ccc(-c2ccccc2)cc1`: the composite z-score in assay [1] was 0.407; in assay [5] it was 0.983; in assay [7], -0.0986; in assay [8], 0.677; in assay [9], 1; in assay [10], -0.109. Moreover, the z-score in assay [2] was -0.38 (inactive); in assay [3] it was -6.62 (inactive); in assay [4] it was -2.47 (inactive); in assay [6], -1.08 (inactive).

For the molecule `O=C1OCCC=C[C@H]2OC34C=CCN(Cc5ccccc5)C(=O)[C@H]3N(CCCO)C(=O)[C@@H]4C12` (stereo not given in full), the composite z-score is -0.595 in assay [1]; 0.549 in assay [5]; -0.0807 in [7]; -0.335 in assay [8]; -0.278 in [9]; -0.175 in assay [10]. Also, the z-score in [2] was 0.252 (inactive); in assay [3], -0.206 (inactive); in assay [4], -1.54 (inactive); in assay [6], 2.79 (inactive).

Consider `[N-]=[N+]=NCc1ccccc1C[C@]1(C(=O)O)N=C(c2ccc(OCCCO)cc2)O[C@H]1c1ccccc1CN=[N+]=[N-]`, for which the composite z-score in assay [1] is 0.893; in [5], 3.25; in [7], 0.0987; in assay [8] it was -0.118; in assay [9], 0.759; in [10], 0.0617. The z-score in [2] was -1.17 (inactive); in [3] it was -3.09 (inactive); in assay [4], -1.92 (inactive); in assay [6], -0.292 (inactive).

Consider `COc1ccc(CCNC(=O)[C@@]2(c3ccc([N+](=O)[O-])cc3)CC(=O)N(CC34CC5CC(CC(C5)C3)C4)[C@@H]2c2ccc(CO)cc2)cc1`, for which the composite z-score in assay [1] was determined as 1.37; in [5], 2.11; in assay [7], 0.257; in assay [8], 0.71; in [9], 1.16; in [10], 0.544. Further, the z-score was 0.719 (inactive) in assay [2], -0.063 (inactive) in assay [3], 6.65 (inactive) in [4] and -0.108 (inactive) in [6].

Consider `C[N+](C)(C)CCCCCCNC(=O)[C@H]1C[C@H]2C(=O)N3CCC[C@H]3C(=O)N2[C@H]1c1ccc(O)cc1`, for which the composite z-score in assay [1] is 1.54; in assay [5], 2.96; in assay [7], 0.0087; in assay [8], 0.785; in assay [9] it was 0.6; in [10], -0.36. The z-score in assay [2] was -0.842 (inactive); in [3], -0.153 (inactive); in assay [4], -0.185 (inactive); in assay [6], 0.89 (inactive).

Consider `COCCOC(=O)N1C(=O)[C@@]2(c3cc(C#CC4(O)CCCCCC4)ccc31)[C@H](C(=O)N1CCCCCCC1)[C@H]1C(=O)O[C@H](c3ccccc3)[C@H](c3ccccc3)N1[C@@H]2c1ccccc1OCCO`, for which the composite z-score in assay [1] turned out to be 1.48; in assay [5], 3.22; in assay [7] it was 0.911; in assay [8], 1.55; in assay [9], 1.05; in [10], 0.495. The z-score is 1.41 (inactive) in assay [2], -1.07 (inactive) in assay [3], 3.73 (inactive) in assay [4] and 0.431 (inactive) in assay [6].

With `C=C(COC)C(=O)CC[C@H](OC(C)=O)c1cccc(OCCO)c1`, the composite z-score is 0.591 in assay [1]; 0.118 in [5]; -0.158 in [7]; 1.03 in assay [8]; -0.902 in assay [9]; -0.263 in [10]. Also, the z-score in assay [2] is 0.513 (inactive); in assay [3], -1.34 (inactive); in assay [4], -0.0523 (inactive); in [6], 0.896 (inactive).

On to `CCCN1C(=O)[C@]2(COC(c3ccc(OCCCO)cc3)=N2)Cc2ccccc21`, for which the composite z-score was 1.18 in assay [1]; 2.88 in assay [5]; 0.303 in assay [7]; 0.134 in assay [8]; 0.112 in assay [9]; -0.0774 in [10]. In addition, the z-score was -0.102 (inactive) in assay [2], -2.37 (inactive) in [3], -1.35 (inactive) in assay [4] and 0.525 (inactive) in assay [6].

Take `COCCOC(=O)N1C(=O)[C@@]2(c3cc(C#CCNC(N)=O)ccc31)[C@H](c1ccc(OCCO)cc1)N1[C@H](c3ccccc3)[C@H](c3ccccc3)OC(=O)[C@H]1[C@@H]2C(=O)N1CCc2cc(OC)c(OC)cc2C1`: the composite z-score was 0.993 in assay [1]; 0.816 in [5]; -0.0555 in assay [7]; 1.04 in assay [8]; 0.983 in assay [9]; -0.0007 in assay [10]. Besides, the z-score in assay [2] was 1.46 (inactive); in assay [3] it was 1.41 (inactive); in [4] it was 4.56 (inactive); in assay [6], 0.196 (inactive).

On to `O=C1O[C@H](c2ccccc2)[C@H](c2ccccc2)N2[C@H]1[C@@H](C(=O)Nc1nc3ccccc3s1)[C@]1(C(=O)Nc3ccccc31)[C@H]2c1ccc(O)cc1`, for which the composite z-score in assay [1] was 1.55; in assay [5] it was 2.74; in assay [7], -0.23; in assay [8], 1.24; in [9] it was 1.15; in assay [10] it was -0.0644. In addition, the z-score in assay [2] was 0.474 (inactive); in assay [3], -0.0898 (inactive); in [4] it was 0.677 (inactive); in assay [6], 0.071 (inactive).

Turning to `CC(C)N1C(=O)[C@@]2(c3ccc([N+](=O)[O-])cc3)CC(=O)N(CC34CC5CC(CC(C5)C3)C4)[C@@H]2c2ccc(CO)cc21`, the composite z-score was 0.788 in assay [1]; -0.0313 in assay [5]; -0.253 in [7]; -0.337 in assay [8]; 0.272 in assay [9]; -0.162 in assay [10]. Also, the z-score is 0.759 (inactive) in assay [2], 0.652 (inactive) in [3], -0.975 (inactive) in assay [4] and -0.0342 (inactive) in [6].

As to `O=C(CS)NCCCCCCNC(=O)[C@@H]1C[C@@H]2C(=O)N3CCC[C@H]3C(=O)N2[C@@H]1c1ccc(O)cc1`, the composite z-score was 1.14 in [1]; 2.54 in assay [5]; -0.0903 in assay [7]; -0.221 in [8]; 0.165 in assay [9]; -0.118 in [10]. The z-score in assay [2] was 0.883 (inactive); in assay [3] it was 0.626 (inactive); in assay [4] it was 1.07 (inactive); in assay [6] it was 0.0508 (inactive).

With `O=C(CS)NCCCCCCNC(=O)[C@H]1C[C@H]2C(=O)N3CCC[C@H]3C(=O)N2[C@H]1c1cccc(OCCO)c1`, the composite z-score in assay [1] was found to be 1.5; in assay [5] it was 3.05; in assay [7], 0.105; in assay [8], 0.858; in assay [9], 1.1; in [10], 0.0219. The z-score is -0.319 (inactive) in assay [2], -0.26 (inactive) in assay [3], 0.0927 (inactive) in assay [4] and -0.983 (inactive) in [6].
